Here are results for 15 molecules from article PMC12136788.

The labels stand for the following.
T1: UNK ZnF1-3 (human, UniProt Q9C0B0 31-174)
T1 sequence: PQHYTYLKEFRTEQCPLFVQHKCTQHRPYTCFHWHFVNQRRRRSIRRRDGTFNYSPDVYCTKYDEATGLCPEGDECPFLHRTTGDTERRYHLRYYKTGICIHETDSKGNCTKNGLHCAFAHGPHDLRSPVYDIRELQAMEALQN

B1: chr13:100200574:100200575:-_ENSMUSG00000052727_ENSMUST00000064762|mus_hu|motif|central (ssRNA)
RNA: GGGAGUUCUACAGUCCGACGAUCAUAAUCUUCUUCAUCUGGGGACCUGGUUGUUUCCUCAGGCUUUUGAUAGGCAUAGCGGAAGUCACCAGGUGUCUUCCCUCCACUGUCCUUCUCCAGGCCAGGUGUGGACAAAUCUCUAUUCAACAGAGGAUUGAGCAUCA
B2: chr2:48026839:48026840:+_ENSG00000116062_ENST00000540021|hu_hu|hu_hu_hu_mus_False|58_68 (ssRNA)
RNA: GGGAGUUCUACAGUCCGACGAUCAUAGUGAGCCACUAGCGUCCUAAAUCUGGAACAGUGGCGGUCAUCUGAAAACUGACCUAUGAAAAACUUGCCCAGUGAAGUGUCCACAAAGCAAACACCAUACACACGAGUGUGACCAGACAACAGAGGAUUGAGCAUCA
B3: chrX:98862621:98862622:+_ENSMUSG00000034160_ENSMUST00000044475|mus_hu|mus_mus_mus_hu_False|48_68 (ssRNA)
RNA: GGGAGUUCUACAGUCCGACGAUCCUGCAUCUCCUUUAGAGUGUUUCCCAUAUUAGAGUAGGCAUCAGCAAAUGUAGGACUGAUUCGUAUGGCUUCUUUAUAAUGCAUCAGAGCUUCCUGCAGUUUUCCCUGCUGCUGCAGUACCAACAGAGGAUUGAGCAUCA
B4: chr16:49913422:49913423:+_ENSMUSG00000055447_ENSMUST00000084838|mus_mus|FALSE|FALSE (ssRNA)
RNA: GGGAGUUCUACAGUCCGACGAUCGCUCUCUACGAUUGUAUAAGUGGAGGGCAGACAAUAAAUAAAAAUUGAAUAGAGGCUAUGACAGCAGAAAUCGGGAUUUGGGAGAGAAAAGCGCAUUGUGGGACAAAACAGAUGCGUGGUCAACAGAGGAUUGAGCAUCA
B5: chr12:86641468:86641469:-_ENSMUSG00000034290_ENSMUST00000040992|mus_hu|FALSE|FALSE (ssRNA)
RNA: GGGAGUUCUACAGUCCGACGAUCCAAGACCUCCCACAAUGUUGAUAAGAUUAUCAAACAUUUUGGUCUGGGGAAGAUGAAACAAAAUUAAUUUAGCUGUUUAUAGGAAGGUGGGAUGUGAGACUCAUCAAAGGUAGGAUGUGUCAACAGAGGAUUGAGCAUCA
B6: chr1:46159212:46159213:+_ENSG00000159596_ENST00000372025|hu_mus|hu_hu_hu_mus_True|8_68 (ssRNA)
RNA: GGGAGUUCUACAGUCCGACGAUCUCUGAUCCCUCCCAAGAAAGCUAGGAAACCGGCUCCAUAAGCCAUCUGAGUAAAAGCUAGGACGGGGAUAUAAGACUUUGUUAUUACCAUGAGAAGUGGGGGAGCAACGAAGGGGAUUAACAACAGAGGAUUGAGCAUCA
B7: chr8:73998637:73998638:+_ENSMUSG00000074247_ENSMUST00000124745|mus_hu|FALSE|FALSE (ssRNA)
RNA: GGGAGUUCUACAGUCCGACGAUCCUUGAUACAGGUUACAGCAUAAAUAAAAACUCAAGGAAAAUAAAUACAUCGGCUCCUAUGAGGUUGGAAGUGGUGUGGACGCAGGGUGUGGAUGGGCCGGCAGGGAGGCGGGCGGGCGGGCAACAGAGGAUUGAGCAUCA
B8: chr2:238002776:238002777:+_ENSG00000198612_ENST00000392008|hu_hu|FALSE|FALSE (ssRNA)
RNA: GGGAGUUCUACAGUCCGACGAUCGAUUGAAGUAUACGCUUGAGAGACCAGGGCAAAGGCGCGUCUCCUUGUUGCAUCUCUAAGUGCUUCCAUAAUUGGCUGGACCGUCUCAGACCACUGGUGAGCGUUGAUGGUUGUAUAGAUCAACAGAGGAUUGAGCAUCA
B9: chr16:49913422:49913423:+_ENSMUSG00000055447_ENSMUST00000084838|mus_mus|motif|central (ssRNA)
RNA: B4 RNA with U80G, A81G
B10: chr4:109959997:109959998:-_ENSMUSG00000028546_ENSMUST00000106598|mus_mus|motif|central (ssRNA)
RNA: GGGAGUUCUACAGUCCGACGAUCUAUAUAUAUAUAUUAAAGAUCCACAGACCACAGUGUGGAUGAUUGUAAAGUAAAUCGGUUAUUGGGAGGGGGUGGGGUGGGAAAGAAAGGGGGAAAAAAAAGAGAGGAAGAAAAGGCGCACAACAGAGGAUUGAGCAUCA
B11: chr1:205685097:205685098:-_ENSG00000069275_ENST00000367142|hu_hu|motif|central (ssRNA)
RNA: GGGAGUUCUACAGUCCGACGAUCUAUCAAGCCUGACUAUUGAGCACCUGUAUCCAGUUGAGUCACCACCACUGUCCUCCGGUUUGCAUGCAUGAUUUGAGGGGAAGACUAGAGUGUUUUAAAUCAUCAAUAAAAAGUGGAGAACAACAGAGGAUUGAGCAUCA
B12: chr8:27092522:27092523:-_ENSMUSG00000037251_ENSMUST00000061850|mus_mus|FALSE|FALSE (ssRNA)
RNA: GGGAGUUCUACAGUCCGACGAUCAGCGGGGUGGGUUGUUGUUUGCUGUUGGUCGGUGUUUGUGAAGUGGUCGUGGGCGAAGAAGAAACAAGAAGAAAUGAGAUAUCUUGGCAGCAAAGAUCAUUGCUCCAAGGAACUCGACACCAACAGAGGAUUGAGCAUCA
B13: chr4:109959997:109959998:-_ENSMUSG00000028546_ENSMUST00000106598|mus_mus|FALSE|FALSE (ssRNA)
RNA: B10 RNA with G80U, G81A
B14: chr4:109959997:109959998:-_ENSMUSG00000028546_ENSMUST00000106598|mus_hu|FALSE|FALSE (ssRNA)
RNA: GGGAGUUCUACAGUCCGACGAUCUGUUAUAUAUAAUUAAAGAUCCACAAAACACAGUGUGGAUGAUUGUAAAGCAAAUCAAUUAUUUUUGGGGGGGUGGGCGGGGGAGAGAAAGAAAAAAAAGAAAAGGAGCAGUGAGCUGAACAACAGAGGAUUGAGCAUCA
B15: chr1:46159212:46159213:+_ENSG00000159596_ENST00000372025|hu_mus|hu_hu_hu_mus_True|68_98 (ssRNA)
RNA: B6 RNA with C44A, A130G, C131U, G132A

Positions count from the first letter of the chain named. Whole data set: some 24,000 sequences, median “enrichment r” near 0.99, cut for the highest 2% near 3.7. Only a selection was taken, and the highest values are over-represented in it overall.

This assay has as its target T1, UNK ZnF1-3. The experiment in a line: nsRBNS (natural sequence RNA bind-n-seq); RBNS binding buffer (assumed for nsRBNS): 25 mM Tris pH 7.5, 150 mM KCl, 3 mM MgCl2, 0.01% Triton X-100, 500 ug/ml BSA, 20 U/ml SUPERase-In, 4 C; UNK is unkempt and MSI1 is Musashi-1; names of the RNAs are library labels; protein concentration not given here; high values mean tight binding.
B1 yielded a binding signal of 0.378 enrichment R.

Molecule B2 displayed a binding signal of 1.18 enrichment R.

The molecule B3 yielded a binding signal of 1.06 enrichment R.

Molecule B4 yielded a binding signal of 3.41 enrichment R.

As to B5, the binding signal was 1.55 enrichment R.

For B6, the binding signal stood at 1.56 enrichment R.

With B7, the binding signal worked out at 3.01 enrichment R.

With B8, the binding signal turned out to be 0.907 enrichment R.

Turning to B9, the binding signal stood at 3.75 enrichment R.

For B10, the binding signal was determined as 5.4 enrichment R.

In the case of B11, the binding signal amounted to 2.19 enrichment R.

On to B12, for which the binding signal amounted to 1.76 enrichment R.

The molecule B13 gave a binding signal of 5.2 enrichment R.

B14 had a binding signal of 3.98 enrichment R.

In turn, B15 came in with a binding signal of 1.71 enrichment R.
